A selection: hits, their analogues and other compounds. The true share with any hit is near 7.6%.
KB-V1 cytotox: qHTS assay for MDR1-selective chemotherapeutics: Primary screen using the drug-selected MDR subline cells KB-V1; KB-V1 MDR cells viability, CellTiter-Glo, 72 h; Potency, µM (doses to about 46.1 µM), hits mostly cytotoxic; hit rate 3.4% among 400,000; note: nearly all actives have a fitted effect of over 60% in size
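qHTS viability screen in drug-selected KB-V1 MDR cells: 72 h compound treatment at 37 degrees C, ATP luminescence end point.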
MCF10A rereplic: A quantitative high throughput screen for small molecules that induce DNA re-replication in MCF 10a normal breast cells; MCF 10A DNA re-replication, Hoechst nuclear intensity, 48 h; Potency, µM (highest dose often 46.1 µM), actives largely listed as activators; hit rate 2.9% among 350,000; note: nearly all actives have a fitted effect of over 50% in size
KB-3-1 cytotox: qHTS assay for MDR1-selective chemotherapeutics: Primary screen using the parental adenocarcinoma cell KB-3-1; KB-3-1 viability, CellTiter-Glo ATP luminescence, 72 h; Potency, µM (titrated, usually from 46.1 µM), hits mostly cytotoxic; hit rate 1.4% among 400,000; AID 1347075, 2019; note: nearly all actives have a fitted effect of over 60% in size
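Here the drug-naive KB-3-1 line serves as comparator for MDR sub-line selectivity; cells received compound titrations, 72 h at 37 °C, then CellTiter-Glo readout.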
KCNH2 3.1 block: qHTS for Inhibitors of KCHN2 3.1: Mutant qHTS; hit rate 0.95% among 340,000; U2OS KCNH2 3.1, thallium flux FluxOr; active compounds read low; activity change, % (tested at about 1.8 µM); Potassium voltage-gated channel subfamily H member 2, brain isoform KCNH2 3.1 (human);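 active = maximum activity change below -70%; inconclusive = maximum activity change from -70% to -50%; inactive = maximum activity change above -50%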;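 note: thallium influx rate constant from kinetic fluorescence after stimulation buffer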
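Channel expression came from 3.1 mutant virus (1.77 x 10^8 /mL) applied to suspended U2OS cells for 4 h. Flux was tracked with FluxOr dye plus Red40 quencher, and kinetic rate constants normalized to controls.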
hERG WT inh: qHTS for Inhibitors of KCHN2 3.1: Wildtype qHTS. AID 720551, 2013. activity change, % at 1.84 µM. Voltage-gated inwardly rectifying potassium channel KCNH2 (Homo sapiens), Q12809. hit rate 0.37% among 340,000. U2OS, BacMam KCNH2, thallium flux FluxOr; active compounds read low;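 active = maximum activity change below -70%; inconclusive = maximum activity change between -70% and -50%; inactive = maximum activity change above -50%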
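U2OS cells transduced with wild-type KCNH2 virus are loaded with FluxOr dye for 45 min, and thallium flux is measured in kinetic reads before and after stimulation buffer. Rate constants are normalized to DMSO controls.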
SW480 rerep: A quantitative high throughput screen for small molecules that induce DNA re-replication in SW480 colon adenocarcinoma cells | SW480 DNA re-replication, Hoechst DNA content imaging, 48 h | Potency, µM (top dose mostly 46.1 µM), hits mostly activators | hit rate 1.8% among 340,000 | AID 624297, 2012; note: nearly all actives have a fitted effect of over 55% in size
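First, 250 cells per well were seeded. Next, compound or vehicle (23 nL) was pinned in, plates sat 48 hr at 37 C. Finally Hoechst was added for 40 min before fluorescence scanning.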
Each line names hits and unclear results; the compound was inactive in the other large screens. Unless noted, calls come from the whole dose curve; as a rule, active = well fitted curve in the direction sought with a large enough effect; inconclusive = small, poorly fitted or top-dose-only effect, or another doubt; inactive = no such curve, though single readings can be large; an effect the other way counts as inactive or inconclusive.

O=C(N/N=C/c1cc(Br)cc(Br)c1O)c1cccc(N2CCCC2=O)c1	MCF10A rereplic inconclusive, KB-3-1 cytotox inconclusive, SW480 rerep 8.2µM
Cc1c(Cl)c(C(=O)NC2C3CC4CC(C3)CC2C4)nn1C (stereo unspecified)	KB-V1 cytotox 15µM
CC(C)=C1C2CCC1C(C(=O)Nc1sc(C)c(-c3ccc(C(C)C)cc3)c1C(N)=O)C2C(=O)O (stereo unspecified)	KB-V1 cytotox 2.1µM, KB-3-1 cytotox inconclusive, SW480 rerep inconclusive
CCOc1ccccc1C1CC(=O)Nc2cc3c(cc21)OCCO3 (stereo unspecified)	KB-V1 cytotox inconclusive, MCF10A rereplic 7.3µM, KB-3-1 cytotox 0.46µM, SW480 rerep 2.9µM
COc1ccc(CN2CCN(CCCCOc3ccc(Cl)cc3)CC2)c(OC)c1OC	KB-V1 cytotox inconclusive, KB-3-1 cytotox inconclusive
COc1ccc(CCNCC(=O)Nc2ccc(OC(F)(F)F)cc2)cc1OC	MCF10A rereplic 23.1µM
CSc1ccc(C(=O)C2CCCN(C(=O)c3ccc4c(c3)no[n+]4[O-])C2)cc1 (stereo unspecified)	KB-V1 cytotox inconclusive, MCF10A rereplic 18µM
COCCn1c(SCc2nc3sc(C(=O)OC)c(C)c3c(=O)[nH]2)nc2ccccc21	none
COc1ccc(NC(=O)Nc2ccc3c(c2)CCC3)cc1OC	none (no result: hERG WT inh)
Cc1cc(C)c2c(N)c(C(=O)Nc3ccccc3Cl)sc2n1	MCF10A rereplic 12µM, SW480 rerep inconclusive
O=C1N(CCCN2C(=O)C3(OCCO3)c3ccccc32)c2ccccc2C12OCCO2	KB-V1 cytotox 12µM
Cc1cc(NC(=O)c2cc(-c3ccncc3)nc3ccccc23)ccc1Br	KB-V1 cytotox 8.2µM, MCF10A rereplic inconclusive, KB-3-1 cytotox inconclusive (no result: KCNH2 3.1 block)
COC(=O)[C@H](NCc1ccc(OC)c(B(O)O)c1)C(C)C	MCF10A rereplic inconclusive, SW480 rerep inconclusive
CCC(=O)C1CCCN(C(=O)c2ccc(OC3CCN(C(=O)CCOC)CC3)cc2)C1 (stereo unspecified)	none
CCOc1ccc(NC(=O)CSc2nc3c([nH]c4ccccc43)c(=O)n2-c2cc(C)cc(C)c2)cc1	none (no result: MCF10A rereplic, KCNH2 3.1 block, hERG WT inh, SW480 rerep)
Cc1ccc(S(=O)(=O)n2nccc2-c2c(-c3ccccc3)noc2C)cc1	KB-V1 cytotox inconclusive, MCF10A rereplic 12µM, KB-3-1 cytotox inconclusive, SW480 rerep 13µM
O=C(C/C=N/OCc1c(Cl)cccc1Cl)c1cnc(-c2ccccc2)s1	none
CC1CCCN(C(=O)c2ccc(OC3CCN(CCc4ccccc4)CC3)cc2)C1 (stereo unspecified)	MCF10A rereplic inconclusive, SW480 rerep inconclusive
CC(C)Cn1c(=O)c2ccccc2n2c(CCC(=O)NC3CCN(Cc4ccccc4)CC3)nnc12	none
COC(=O)c1[nH]c2c(c1C)C(=O)CC(c1cccc(OC)c1)C2 (stereo unspecified)	KB-V1 cytotox inconclusive, MCF10A rereplic inconclusive, KB-3-1 cytotox inconclusive, SW480 rerep 0.73µM
Cc1ccccc1-c1nc(CNC(=O)Nc2ccccc2)c(C)o1	none (no result: MCF10A rereplic, KCNH2 3.1 block, hERG WT inh, SW480 rerep)
Cc1cc(C(=O)Nc2sc3c(c2C#N)CCCC3)no1	KB-V1 cytotox inconclusive, MCF10A rereplic inconclusive, KB-3-1 cytotox inconclusive, SW480 rerep 12µM
Cc1cc(C)c(NC(=O)CNC(=O)COC(=O)Cc2cccs2)c(C)c1	none
N#Cc1c(N)n(-c2ccc(N)cc2)c2nc3ccccc3nc12	none
COc1ccc(CNC(=O)CCCC(=O)Nc2cccc(Br)c2)cc1	none
O=C(CCl)Nc1ccc(S(=O)(=O)NC2=NCCCCC2)cc1	KB-V1 cytotox 16µM, MCF10A rereplic 21µM, KB-3-1 cytotox 15µM, SW480 rerep inconclusive
CCOC(=O)c1c(C2CC2)csc1NC(=O)COC(=O)c1cc(OC)c(OC)cc1[N+](=O)[O-]	none (no result: hERG WT inh)
CN1CCN(c2ccc(NC(=O)COc3ccccc3)cc2Cl)CC1	MCF10A rereplic inconclusive
O=C(COc1ccc(F)cc1)OCc1cc(=O)n2nc(-c3cccs3)sc2n1	none (no result: MCF10A rereplic, KCNH2 3.1 block, hERG WT inh, SW480 rerep)
C=C[C@H](CC(C)C)N(Cc1ccccc1)S(=O)(=O)N(Cc1ccccc1)[C@@H](C=C)CC(C)C	MCF10A rereplic 9.2µM
COc1ccc(-n2cnnc2SCC(=O)NC2CC2)cc1	none (no result: MCF10A rereplic, SW480 rerep)
CC(=O)C1=C(C)N(Cc2ccco2)C(=O)C1(NC(=O)C1CCCCC1)C(F)(F)F (stereo unspecified)	KB-V1 cytotox 18µM
